Drawing on PubChem BioAssay, this text covers activity remaining for 40 molecules.

Several values for one entry are separate records, joined by “and”; a condition that tells them apart may be missing. Equal entries are not always repeated. A number with no mark means an inactive call. No rule for the calls is given here.

This assay deals with Aerobactin synthetase IucA (Klebsiella pneumoniae hvKP1). As to the kind of experiment: IucA enzyme inhibition, primary screen, biochemical, Spectrum library (AID 1346200).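 Also: 100% = wells without compound and 0% = wells lacking enzyme.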 Particulars: malachite green pyrophosphate, A620, at 8 µM, stronger effect = lower value.
`CC(C)=CCc1c2c(c3occ(-c4ccc(O)cc4)c(=O)c3c1O)C=CC(C)(C)O2`: the activity remaining was 99.3%.

`CC(Cc1cccc(C(F)(F)F)c1)NCCOC(=O)c1ccccc1` (stereo not given): the activity remaining was 98.2%.

Consider `COc1ccccc1OCC(O)CO` (stereo not given), for which the activity remaining was 94.5%.

As for `Cc1cccc(Nc2ccccc2C(=O)O)c1C`, the activity remaining is 111%. With `CC[C@H](C)C(=O)O[C@H]1C[C@@H](C)C=C2C=C[C@H](C)[C@H](CC[C@@H]3C[C@@H](O)CC(=O)O3)[C@H]21`, the activity remaining is 119%. The same measure for `Nc1nc2ncc(=O)[nH]c2c(=O)[nH]1`: 121%.

As to `COc1cc(-c2coc3cc(OC)c(OC)c(OC)c3c2=O)cc(OC)c1OC`, the activity remaining was 121%. For `CC(=O)O[C@]1(C(C)=O)CCC2C3C=C(C)C4=CC(=O)CCC4(C)C3CCC21C` (stereo not given in full), the activity remaining is 98%. The same measure for `CCN(CC)CCNC(=O)c1cc(Br)c(N)cc1OC`: 109%. `c1ccc(CC2=NCCN2)cc1`: the activity remaining was 118%.

For the molecule `CC(=O)O[C@H]1CC[C@]2(C)C3CC(=O)[C@]4(C)C(C(C)=O)=CCC4C3CC[C@H]2C1` (stereo not given in full), the activity remaining was 101%.

As for `NCC(O)CC(=O)O` (stereo not given), the activity remaining is 98.6%.

Turning to `CC(C)[N+]1(C)C2CC[C@@H]1CC(OC(=O)C(CO)c1ccccc1)C2` (stereo not given in full), the activity remaining was 109%. For `CCCOc1ccc(C(=O)OCCN(CC)CC)cc1N`, the activity remaining is 109%.

`C=CCCCCCCCCC(=O)O`: the activity remaining was 111%.

For `CCC(=O)c1c(O)cc(O)cc1O`, the activity remaining was 116%. For the molecule `CCC[C@H](N[C@@H](C)C(=O)N1[C@H](C(=O)O)C[C@@H]2CCCC[C@@H]21)C(=O)OCC`, the activity remaining is 121%.

As for `COc1c(-c2coc3cc4c(cc3c2=O)CC(O)C(C)(C)O4)ccc2c1C=CC(C)(C)O2` (stereo not given), the activity remaining was 112%. With `COc1ccc(-c2coc3c(O)c(OC)ccc3c2=O)cc1`, the activity remaining was 115%. The same measure for `CCCCCCCCCCCCCCC(C(=O)O)C(O)(CC(=O)OC)C(=O)O` (stereo not given): 128%. The same measure for `CC(=O)[C@H]1CCC2C3CC=C4C[C@@H](O)CC[C@]4(C)C3CC[C@@]21C` (stereo not given in full): 99.4%. Then `CC(=O)Oc1ccc2c(c1)CCC1C2CC[C@]2(C)C(=O)CCC12` (stereo not given in full), with 99.1%. On to `CCC(=O)OC1[C@@H]2CC3=C4CC(=O)O[C@@H](c5ccoc5)[C@]4(C)CCC3C(C)(C2=O)[C@@H](CC(=O)OC)C1(C)C` (stereo not given in full), for which the activity remaining was 121%. Take `Cc1cc(C)nc(NS(=O)(=O)c2ccc(N)cc2)n1`: the activity remaining is 111%.

In the case of `O=C(CCc1ccc(O)cc1)c1c(O)cc(O)cc1O[C@@H]1O[C@H](CO)[C@@H](O)[C@H](O)[C@H]1O`, the activity remaining is 105%.

On to `COc1cc2c(cc1OC)-c1cc3ccc(OC)c(OC)c3c[n+]1CC2`, for which the activity remaining is 97.8% and 112%.

Regarding `NC1=NCCN1CC(=O)O`, the activity remaining was 112%. For `CN(Cc1cc(Br)cc(Br)c1N)C1CCCCC1`, the activity remaining was 112%. The same measure for `COc1ccc(/C=C/C(=O)O)cc1OC`: 110% and 92.7%. The same measure for `COC(=O)[C@@]1(C)CCC[C@]2(C)c3ccc(O)c(C(C)C)c3CCC12` (stereo not given in full): 121%; for `COc1ccc(C(=O)c2ccccc2O)c(O)c1`: 107%; for `O=C1OC2(c3ccc(O)cc3Oc3cc(O)ccc32)c2ccccc21`: 111%. Then `CCCCC1(COC(=O)CCC(=O)O)C(=O)N(c2ccccc2)N(c2ccccc2)C1=O`, with 110%. For the molecule `CCOC(=O)[C@H](CCc1ccccc1)N[C@H]1CCc2ccccc2N(CC(=O)O)C1=O`, the activity remaining was 123%. Take `CC(C)CCCC(C)[C@H]1CCC2C3CC=C4C[C@@H](O)CC[C@]4(C)C3CC[C@@]21C` (stereo not given in full): the activity remaining is 117%.

As to `Cc1cc(CC(=O)O)n(C)c1C(=O)c1ccc(Cl)cc1`, the activity remaining is 77.2%.

With `C[C@@H]1O[C@@H](O[C@H]2[C@H](Oc3cc(O)c4c(=O)cc(-c5ccc(O)cc5)oc4c3)O[C@H](CO)[C@@H](O)[C@@H]2O)[C@H](O)[C@H](O)[C@H]1O`, the activity remaining was 90.6%.

Consider `O=C(O)c1ccccc1OP(=O)(O)O`, for which the activity remaining is 116%.

In the case of `CC(CCC(=O)O)[C@H]1CCC2C3C[C@H](O)[C@@H]4C[C@H](O)CC[C@]4(C)C3CC[C@@]21C` (stereo not given in full), the activity remaining is 104%. The same measure for `COc1ccc2ccc(=O)oc2c1CC=C(C)C`: 106%.
